# Among all 69,000 compounds or so, about 8,600 (12%) showed an effect of 50% or more. For the sample, strong results were picked, then their nearest neighbours and some compounds at random.
# System: Plasmodium berghei
# Experiment: Screen against P. berghei liver stage (PbLuc), transformed with Luciferase, at 10uM
# Format: functional, HepG2
# Details: tested at 10 uM
row,SMILES,INHIBITION [%]
1,O=C(Cn1ccc2ccc(Cl)cc21)/N=c1\[nH]nc(C2CCCO2)s1 (configuration not stated),39.7
2,CCCC(O)CN1CC(C)(C)CN(C(=O)c2ccc(SC)cc2)CC1=O (configuration not stated),43.4
3,N#Cc1ccc(CN2CCCCC2Cn2cccn2)cc1 (configuration not stated),-32
4,Cc1cccc(NS(=O)(=O)c2cc3c(c(C(=O)O)c2)OCCO3)c1,7.27
5,Cc1cnc(N2CCC3(CCN(Cc4csc(C)n4)C3=O)C2)nc1 (configuration not stated),34
6,Cc1nc(CN2CCN(C(=O)NC(C)Cn3ccnc3)CC2)cs1 (configuration not stated),-28.2
7,O=C1COC2(CCN(c3cccc(F)c3)CC2)CN1Cc1ccccn1,42.3
8,CN(Cc1nc(N)c2ccccc2n1)CC1CCCN1c1cccnn1 (configuration not stated),11.8
9,CC(=O)N1CC2(CCN(C(=O)c3ccoc3)C2)C1,27.6
10,CNC(=O)c1cc2c(nc1NCC(C)C)CCN(S(=O)(=O)C1CC1)CC2,-6.75
11,CS(=O)(=O)NC1CCN(c2cccc(F)c2C#N)CC1,-12.1
12,COCCc1noc(CN2CCCC2c2noc(C)n2)n1 (configuration not stated),-5.32
13,CS(=O)(=O)N1CCCC(Cc2ccnc(Nc3ccccn3)c2)C1 (configuration not stated),12.7
14,Cc1nc(C(C)C)sc1C(C)N(C)C(=O)c1ccc(=O)n(C)c1 (configuration not stated),16.1
15,Cc1nc(CN2C(=O)CCC23CCN(Cc2cccn2C)CC3)cs1,29.3
16,COC(=O)c1cccc(C2CNCCN2C(C)=O)c1 (configuration not stated),24.99
17,O=C(NCc1ccc2[nH]c(=O)[nH]c2c1)c1ccc(CN2CCCC2)o1,56.2
18,COc1cc(C)cc(OC)c1C(C(=O)O)N(C)Cc1c(C)nn(C)c1C (configuration not stated),9.56
19,CCn1ccnc1C1CCN(Cc2c(F)cccc2F)CC1,43.9
20,Cc1c(Cl)cccc1S(=O)(=O)N1C[C@H]2CC[C@@H](C1)N(C)C2=O,0.546
21,O=C(CN1CCOC(CNc2cccnn2)C1)N1CCCCC1 (configuration not stated),-55.4
22,CCCN(CCC)C(=O)CN(C)Cc1cnc(C)s1,23.2
23,Cc1cc(C(=O)N2CCN(c3nc4ccccc4s3)CC2)no1,36.8

row,SMILES,INHIBITION [%]
1,CN(C)c1nccc(C2CCCN(C(=O)CO)C2)n1 (configuration not stated),23.2
2,Cc1cnn(C2CCCN(C(=O)Cc3cn4ccsc4n3)C2)c1 (configuration not stated),-9
3,CCn1ccnc1C1CCN(C(=O)C(O)c2ccc(Cl)cc2)CC1 (configuration not stated),6.66
4,Cc1nn(C)c2nc(NC3CCNCC3)sc12,10.7
5,CCn1cnnc1CNC(=O)N1CCC(C)CC1,-13.5
6,Cc1cccc(C(C(=O)N(C)CCc2cn[nH]c2)N(C)C)c1 (configuration not stated),42.6
7,COc1cn(CC(N)=O)c(CSc2nccc(C)n2)cc1=O,64.3
8,NCCn1nc(C2CCN(C(=O)Cc3ccccc3)C2)c2nccnc21 (configuration not stated),30.4
9,Cc1cccc(NC(=O)c2sccc2C)n1,-52.1
10,CC(C)N(C)S(=O)(=O)N(C)Cc1ccc2c(c1)OCO2,54.3
11,COc1ccc(CNCc2c(C(C)C)nn(C)c2OC)cn1,27.8
12,CCOc1ccc(C(=O)Nc2c(C)nc3scc(C)n3c2=O)cc1,5.58
13,O=C(CCC1CCCC1)N1CCCC(c2ncc3c(n2)CCNC3)C1 (configuration not stated),58.1
14,COc1ccccc1S(=O)(=O)Nc1cnc(O)cc1C,-13.6
15,CCOc1cccc(C(C)NCc2ccc(OC)c(OC)c2OC)c1 (configuration not stated),38.5
16,CCn1ccnc1C1CCN(Cc2cccc(Cl)c2)CC1,60.1
17,O=C(C1CC1)N1C[C@@H](F)[C@@H](OCc2nc3ccccc3o2)C1,13.1
18,CCc1ccc2nc(NCC(O)CO)cc(C)c2c1 (configuration not stated),50.7
19,CCCC(=O)NC1CCN(c2ccccc2S(=O)(=O)CC)CC1,58.5
20,CCc1ccc(C(=O)NC2CCc3nc(C)cn3C2)o1 (configuration not stated),2.75
21,CCN(CC1CCOC1)C(=O)c1ccccc1S(C)(=O)=O (configuration not stated),45.7
22,COCCC(=O)N1CC[C@@H]2O[C@@H](C)C[C@H]2C1,18.8
23,Cc1nc(C2CCCN2Cc2ccc(S(=O)(=O)N(C)C)o2)no1 (configuration not stated),22.3

row,SMILES,INHIBITION [%]
1,CC(CNC(=O)c1ccc(C#N)cc1)N1CCc2ccccc21 (configuration not stated),83.2
2,COCc1noc(Cn2c(C3CC3)nc3ccccc32)n1,39.2
3,Cc1nn(C(C)C)c2cnn(CC(=O)N3CCN(C)CC3)c12,21.7
4,CCCc1nc(C)c(C(=O)NCCN2CCCCC2)s1,-21.9
5,Clc1cc(CN2CCCCC2Cn2cncn2)c2ncccc2c1 (configuration not stated),-9.83
6,CCc1nnc(C(C)N2CCN(CCC(C)(C)C)CC2)o1 (configuration not stated),62.4
7,COCc1ccccc1NC(=O)c1ccoc1,-80.7
8,COC(=O)c1ccc(-c2cc(C(F)(F)F)cc(N(C)C)n2)cc1,23.6
9,Cc1ccc(NCc2cn3c(n2)CN(Cc2ccoc2)CC3)nn1,26.5
10,COc1ccc(CN(Cc2ccsc2)CC2CCCO2)cn1 (configuration not stated),61.6
11,CCCc1nc(CN(CC)Cc2ccc(O)c(C(=O)O)c2)no1,14.3
12,CSc1ccc(CNC2(c3ccc(F)cc3)CCOCC2)cc1,13.5
13,N#Cc1nccnc1N1CCC(C(O)c2cccs2)CC1 (configuration not stated),42.4
14,CC(C)(C)c1cn(C2CCN(C(=O)c3cnccn3)CC2)nn1,61.1
15,COc1cc(C2CC(=O)NCc3nc4sccn4c32)cc(OC)c1O (configuration not stated),39.3
16,Cc1ccc(OCCn2cnc3oc(C)c(C(=O)O)c3c2=O)cc1,-1.04
17,CC(C)NC(=O)CN(C)CC(=O)Nc1ccnn1C(C)C1CC1 (configuration not stated),-164
18,COCCN1CCO[C@@H]2CN(C(=O)COc3ccc(C)cc3)C[C@@H]2C1,37.9
19,Cc1cc(CC(C)Nc2nc(-c3cccnc3)nc3c2CNC3)[nH]n1 (configuration not stated),47.4
20,Cc1nc(CN(C)C2CCN(CC3CCCCC3)C2)no1 (configuration not stated),63.4
21,c1cnc(CC2COCCN(C3CCCCC3)C2)cn1 (configuration not stated),14
22,CN1CCN(c2ncccn2)CC1C(N)=O (configuration not stated),-7.66
23,CC(C)(C)c1cnc(CNCC2CCCN2c2cccnn2)o1 (configuration not stated),34.1

row,SMILES,INHIBITION [%]
1,CCN1CC2(CCNCC2)COc2ccccc2S1(=O)=O,-0.79
2,CCCc1ccc(N2CCN(Cc3nc4ccccc4n3C)CC2)cc1,25.8
3,CC(=O)Nc1nc2c(s1)CN(CC(=O)Nc1ccc(C)c(Cl)c1)CC2,24.2
4,CCN(Cc1noc(CC(C)C)n1)Cc1ccccc1OCC(=O)O,11.8
5,COCC1CN(C(=O)c2ccco2)Cc2cn(C)nc21 (configuration not stated),-30.6
6,COCCN1C[C@@H]2[C@@H](OC)CCN(Cc3cccs3)[C@@H]2C1,16.8
7,CN(Cc1ccccc1-n1cccn1)C[C@@H]1CCCN2CCCC[C@H]12,40.7
8,O=C(CN1CCN(c2nccs2)CC1)Nc1cccnc1,-24.2
9,Cc1ccoc1C(=O)N1C[C@H]2CCC[C@@]2(COCc2ccncc2)C1,41.8
10,Cc1cc(C)n(CC2CN(CC(=O)N3CCC3)CCO2)n1 (configuration not stated),8.64
11,CCN(Cc1cnn(C)c1)C[C@H]1CC[C@@H](Cc2ccc(OC)nc2)O1,-22.3
12,COCC(=O)NC1CCN(c2cccc(OC(F)(F)F)c2)C1=O (configuration not stated),42.3
13,COc1ccc(C)cc1C(C)NS(=O)(=O)c1ccc2c(c1)CCC(=O)N2 (configuration not stated),54.5
14,N#Cc1cccc(CS(=O)(=O)NC(Cc2ccccc2)C(N)=O)c1 (configuration not stated),58.1
15,Cc1cc(C(=O)N(C)Cc2cnn(C)c2C)n(C)n1,68.9
16,CCCc1n[nH]c(C2CN(CCS(=O)(=O)CC)CCO2)n1 (configuration not stated),44.1
17,CN(Cc1ccccn1)C(=O)c1nc(S(C)(=O)=O)n2ccccc12,36.85
18,CN(C)C[C@H]1OC[C@@H]2CCN(C(=O)c3ccc[nH]3)C[C@@H]21,29.8
19,Cc1ccc(-c2cc(-c3c(C)nn(CCO)c3C)c(C#N)c(N)n2)cc1,14.1
20,Cc1occc1C(=O)N1CCc2c(CNS(C)(=O)=O)cncc2C1,6.55
21,COc1cc(CNCC(O)c2ccc(C)cc2)cc2c1OCCO2 (configuration not stated),21.8
22,CNC(=O)CN(C)C(=O)c1cc(Cl)c(Cl)n1C,37.1
23,Cc1ccc(CNCC2Cn3nncc3CO2)o1 (configuration not stated),43.9

row,SMILES,INHIBITION [%]
1,CC(C)NC(=O)CNC(=O)C12CCC(=O)N1c1cc(Cl)ccc1S2 (configuration not stated),73.6
2,CNC(=O)COC1COC2(CCN(c3ccc(C#N)cc3)CC2)C1 (configuration not stated),64.9
3,O=C(Cn1cccn1)Nc1ccc(N2CCOCC2)cc1,68.9
4,COc1cc(CNC(C)c2ccc(F)c(F)c2)cc2c1OCCO2 (configuration not stated),66.7
5,CCN(CC)[C@H]1C[C@@H](Cc2cc(CO)on2)C1(C)C,17.4
6,Cc1cc(C(F)(F)F)cc(N2C[C@@H](CN(C)CCO)[C@@H](CO)C2)n1,0.348
7,CCC[C@H]1CN(c2nc(CO)cs2)C[C@@H]1NC(=O)C1(COC)CC1,69.7
8,CCC[C@H]1CN(Cc2cncn2C)C[C@@H]1NC(=O)C1(COC)CCC1,28
9,CC[C@H]1N(CC2CCC2)CCC[C@]12CCC(=O)N2Cc1ccncc1,19.8
10,O=C(CN1CCCC1Cn1cncn1)Nc1cccnc1 (configuration not stated),-9.86
11,N#Cc1cccnc1N1CCCN(C(=O)CCc2nccs2)CC1,-19.4
12,O=C(N1CCCC(n2cncn2)C1)C1(c2ccccc2F)CCCC1 (configuration not stated),22.3
13,Cc1ccc(CN2CC3(CCN(S(=O)(=O)c4ccccc4)C3)C2)o1,12.4
14,CCC(=O)Nc1cccc(OCC(=O)N(C)Cc2ccon2)c1,20.2
15,COc1ccc(CN2CCC3(CC2)C(C(=O)O)CC(=O)N3C)cc1Cl (configuration not stated),39.9
16,NCCn1nc(C2CCN(Cc3ccc(Cl)c(Cl)c3)C2)c2nccnc21 (configuration not stated),71.1
17,CNC(=O)c1sc2ncccc2c1C1CCN(C(=O)CCOC)C1 (configuration not stated),-7.525
18,Cc1nc(C(C)Nc2ncnc3c2CCNCC3)c(C)s1 (configuration not stated),-10.9
19,O=C(NCc1nncn1C1CC1)c1ccccc1Oc1cccnc1,-18.3
20,CN1CCN(C(=O)c2ccc(=O)n(C)c2)Cc2ccccc21,40.3

# Reference: ChEMBL document CHEMBL4513216, “Probing the Open Global Health Chemical Diversity Library for Multistage-Active Starting Points for Next-Generation Antimalarials” (ACS Infect Dis, 2020)
